This passage reports morphology score and SARS-CoV-2 infection rate results from the supplement of paper PMC13380429.

Experiment [1] concerns Vero E6 infected with SARS-CoV-2. Nature of the experiment: morphology score (similarity to uninfected cells); higher = more like uninfected cells. The following applies: 24 h.
Experiment [2] shares this test system. Nature of the experiment: SARS-CoV-2 infection rate relative to infected DMSO; higher = more infection, active = 60 or less. As to conditions: 24 h.

On to `COc1cc(N)c(Cl)cc1C(=O)N[C@@H]1CCN(CCCOc2ccc(F)cc2)C[C@@H]1OC` (racemic) [cisapride] (10 µM), for which the morphology score in experiment [1] is -0.0266. Also, in experiment [2], the SARS-CoV-2 infection rate is 112% (inactive).
In the same order, the values of `COc1ccc([C@@H]2CC(=O)c3c(O)cc(O)cc3O2)cc1O` [hesperetin] (10 µM) are 0.0387 and 107% (inactive).
In experiment [1], `Cc1cc(Nc2ncc(Cl)c(Nc3ccccc3S(=O)(=O)C(C)C)n2)c(OC(C)C)cc1C1CCNCC1` [ceritinib] (0.833333 µM) registered a morphology score of 0.182. In addition, the SARS-CoV-2 infection rate in experiment [2] is 104% (inactive).
For `NCCCCCc1c[nH]cn1` [impentamine] (10 µM), in that order: 0.128 and 92.5% (inactive).
In the same order, the values of `CN[C@@H](C)C(=O)N[C@H](C(=O)N1CCC[C@H]1C(=O)Nc1snnc1-c1ccccc1)C1CCCCC1` (10 µM) are -0.0857 and 110% (inactive).
For `C[C@H](Nc1ncnc2nc[nH]c12)c1cc2cccc(Cl)c2c(=O)n1-c1ccccc1` [duvelisib] (0.833333 µM), in that order: 0.0653 and 99% (inactive).
For `Cc1c(Cl)cccc1Nc1ccccc1C(=O)O` [tolfenamic-acid] (10 µM), the morphology score in experiment [1] stood at 0.00971. Besides, the SARS-CoV-2 infection rate in experiment [2] is 110% (inactive).
For `CC(=O)O[C@@H]1CC[C@@]2(C)[C@@H](CC[C@]3(C)[C@@H]2C(=O)C=C2[C@@H]4[C@@H](C)[C@H](C)CC[C@]4(C)CC[C@]23C)[C@@]1(C)C(=O)O` [acetyl-11-keto-beta-boswellic-acid] (10 µM), in that order: 0.104 and 105% (inactive).
For `CC(=O)Nc1ccc(C(=O)O)cc1` [acedoben] (10 µM), in that order: 0.0304 and 102% (inactive).
For `CCNC(=O)N1CCN(CCCC(c2ccc(F)cc2)c2ccc(F)cc2)CC1` [amperozide] (10 µM), in that order: -0.101 and 108% (inactive).
Regarding `CN(C)CCCCC(=O)Nc1ccc(NC(=S)NC(=O)c2ccc(C(C)(C)C)cc2)cc1` [tenovin-6] (0.833333 µM), in experiment [1], the morphology score was -0.102. Besides, in experiment [2], the SARS-CoV-2 infection rate was 86% (inactive).
Regarding `COc1cc2c(cc1OC)-c1cc3nc4ccccc4nc3n1C(C)(C)C2` (10 µM), the morphology score in experiment [1] turned out to be 0.134. Also, the SARS-CoV-2 infection rate in experiment [2] was 91% (inactive).
For `CC[C@@](C)(Nc1ccnc(-c2c[nH]c3ncccc23)n1)C(=O)NCC(F)(F)F` [decernotinib] (10 µM), in that order: 0.178 and 108% (inactive).
Regarding `CCCCCCCCCCCC(=O)O` [lauric-acid] (10 µM), in experiment [1], the morphology score is 0.185. Moreover, in experiment [2], the SARS-CoV-2 infection rate is 96.5% (inactive).
On to `O=C(O)c1cc(-c2ccc(F)cc2F)ccc1O` [diflunisal] (10 µM), for which the morphology score in experiment [1] was -0.15. Further, the SARS-CoV-2 infection rate in experiment [2] was 110% (inactive).
In the same order, the values of `Cn1c(-c2ccccc2)nnc1S(C)(=O)=O` (10 µM) are 0.268 and 86.5% (inactive).
In experiment [1], `NCCS(=O)(=O)O` [taurine] (10 µM) gave a morphology score of 0.19. In experiment [2], the SARS-CoV-2 infection rate is 94.5% (inactive).
As for `CCNC(=O)c1n[nH]c(-c2cc(Cl)c(O)cc2O)c1-c1ccc(OC)cc1` (10 µM), in experiment [1], the morphology score stood at 0.0403. Also, the SARS-CoV-2 infection rate in experiment [2] was 104% (inactive).
Turning to `O=C(O)c1c2ccccc2cc2ccccc12` [9-anthracenecarboxylic-acid] (10 µM), in experiment [1], the morphology score was found to be 0.252. For the same compound, the SARS-CoV-2 infection rate in experiment [2] was 89.5% (inactive).
For `COc1cc(N2CCC(N3CCN(C)CC3)CC2)ccc1Nc1ncc(Cl)c(Nc2ccccc2S(=O)(=O)C(C)C)n1` (0.833333 µM), in that order: 0.115 and 102% (inactive).
Turning to `Clc1ccc(C(Cn2ccnc2)OCc2ccc(Sc3ccccc3)cc2)c(Cl)c1` (stereo not given) [fenticonazole] (10 µM), the morphology score in experiment [1] was -0.0119. Further, the SARS-CoV-2 infection rate in experiment [2] is 114% (inactive).
In turn, `O=C(N[C@H]1CN2CCC1CC2)c1cc2cccc(Cl)c2s1` (10 µM) had a morphology score in experiment [1] of 0.352. Also, in experiment [2], the SARS-CoV-2 infection rate was 86.5% (inactive).
In the same order, the values of `CCCC(C(=O)OCCN(CC)CC)(c1ccccc1)c1ccccc1` [proadifen] (10 µM) are 0.323 and 89.5% (inactive).
For `O=C1c2c(O)cc(O)cc2O[C@H](c2cc(O)c(O)c(O)c2)[C@H]1O` [dihydromyricetin] (10 µM), in that order: -0.0984 and 108% (inactive).
For `O=C(O)/C=C/CO` [trans-4-hydroxycrotonic-acid] (10 µM), in that order: 0.0958 and 90.5% (inactive).
For `O=C(NC(Cc1cc(=O)[nH]c2ccccc12)C(=O)O)c1ccc(Cl)cc1` (stereo not given) [rebamipide] (10 µM), in experiment [1], the morphology score stood at 0.0758. Also, the SARS-CoV-2 infection rate in experiment [2] was 104% (inactive).
For `COc1cc(C(=O)NCCCCCC(=O)O)cc(OC)c1OC` [capobenic-acid] (10 µM), in that order: 0.0878 and 108% (inactive).
For `CN1CCN(C(=O)C2C(C(=O)O)[C@H]3CC[C@@H]2O3)CC1` (stereo not given in full) (10 µM), in that order: 0.0648 and 110% (inactive).
For `NC(=O)C1=CN([C@@H]2O[C@H](COP(=O)(O)OP(=O)(O)OC[C@H]3O[C@@H](n4cnc5c(N)ncnc54)[C@H](OP(=O)(O)O)[C@@H]3O)[C@@H](O)[C@H]2O)C=CC1` (10 µM), in that order: -0.0816 and 106% (inactive).
In the case of `C[C@H]1O[C@@H](n2cc(F)c(=O)[nH]c2=O)[C@H](O)[C@@H]1O` [doxifluridine] (10 µM), the morphology score in experiment [1] amounted to 0.32. In experiment [2], the SARS-CoV-2 infection rate was 108% (inactive).
